Measured values taken from PubChem BioAssay (NCATS).
Results filed as inconclusive are left out. A call without a number means that no potency is given here. The source made the active and inactive calls. The call rests on the fitted dose curve; in most records, active means well fitted inhibition curve with a large enough effect; inconclusive means small, poorly fitted or top-dose-only effect; inactive means flat fitted curve, though single readings scatter.

biological target: Calcium and integrin-binding protein 1 (Homo sapiens) (UniProt Q99828); experiment: Primary qHTS for Identification of Calcium Integrin Binding Protein 1 (CIB1) Competitor (AID 1508620); conditions: CIB1-GST / FITC-alphaIIb peptide fluorescence polarization; series mostly up to 57.7 µM;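 further: GST tagged CIB1 binding a fluorescein labelled alphaIIb integrin peptide tracer; top concentration of the series differs between compounds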
Sequence (Q99828 whole entry, looked up): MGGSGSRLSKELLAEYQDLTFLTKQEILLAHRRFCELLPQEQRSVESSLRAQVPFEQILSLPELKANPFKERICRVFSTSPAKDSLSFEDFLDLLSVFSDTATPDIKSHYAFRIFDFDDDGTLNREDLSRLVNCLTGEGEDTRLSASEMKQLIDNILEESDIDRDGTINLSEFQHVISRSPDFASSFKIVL
Source text: Assay Provider: Ulhas P. Naik, PhD Sidney Kimmel Medical College Thomas Jefferson University, Philadelphia, PA Primary function of platelets is to maintain hemostasis. At the site of vascular injury, platelets adhere to adhesive proteins such as collagen and von Willebrand factor. Adherent platelets are activated and generate soluble platelet agonists such as thrombin, ADP and thromboxane A2. Following exposure of circulating platelets to these agonists, results in platelet shape change, granule secretion and activation of platelet integrin alphaIIb-beta3. Ligand binding to activated integrin alphaIIb-beta3 triggers outside-in signaling, leading to platelet aggregation, stabilization of platelet plug, and clot retraction. Upon atherosclerotic plaque rupture also causes platelet plug formation, which underlies a number of cardiovascular diseases such as myocardial infraction and stroke. A number of anti-platelet drugs such as aspirin, clopidogrel, prasugrel, vorapaxar, and eptifibatide are currently available to prevent the thrombotic complications. However, these anti-platelet agents have several limitations including inherent variability in individual responses, developing resistance, and serious bleeding side effects. For these reasons they are not suitable for long-term protection. Based on the experiences with current anti-platelet drugs, it appears that the most useful therapeutic approach is to intersect the secondary responses such as integrin outside-in signaling or recruitment of platelets by TxA2 and secreted ADP. Compounds, which can largely preserve the primary hemostatic function of platelets but inhibit secondary response will be most desired therapeutic agents for treatment of cardiovascular disease. CIB1 is a calcium integrin binding protein, which specifically interact with the alphaIIb subunit of integrin alphaIIb-beta3. Binding of CIB1 to alphaIIb regulates the outside-in signaling in platelets, which is needed for thrombus stabilization and thrombus growth. […] Therefore, we propose that discovery of a small molecule that can prevent the association of CIB1 and alphaIIb-beta3 will be a potential anti-platelet agent that can block the thrombus formation without undue effect on hemostasis. Reference: [1] Naik MU, Nigam A, Manrai P, et al. CIB1 deficiency results in impaired thrombosis: the potential role of CIB1 in outside-in signaling through integrin alpha IIb beta 3. J Thromb Haemost.
PROTOCOL TABLES SEQUENCE No. (1, 2, 3, etc.); […] (e.g., Cells, Incubation, Reagent, etc.); VALUE and DESCRIPTION. 1; Reagent; 3 uL; Protein or buffer (4/3x) 2; Compound; 46 nL; Control inhibitor / compound library 3; Time; 15 min; Room temperature incubation 4; Reagent; 1 uL; Fluorescent labeled peptide (4x) 5; Time; 1000 rpm; Centrifuge 6; Time; 15 min; Room temperature incubation 7; Detection; Ex 480/ Em 540; ViewLux Fluorescence Read NOTES (numbers refer to sequence above) 1; Protein Mixture: C1B1-GST (final concentrations of 1 uM). […] 3; Room temperature incubation. 4; Fluorescent Labeled Peptide: FITC-aIIb (final concentration of 100 nM). Sequence of alphaIIb peptide: Acetyl-[…]-FITC (purity is 95.83%). 5; Centrifuge 1000 rpm (164 g) for 15 seconds. 6; Room temperature incubation. 7; ViewLux Fluorescent Polization Read: excitation = 480(20) / emission = 540(25) S and P; FITC Dichroic mirror.

Compound | Potency | activity change, negative = inhibition
CC(=O)NC(CCC(=O)O)C(=O)NCCc1ccc(O)cc1 (stereo not given) | inactive | –
CC(C)[C@@H](C)/C=C/[C@@H](C)[C@H]1CC[C@H]2C3=CC=C4C[C@@H](O)CC[C@]4(C)[C@H]3CC[C@]12C | inactive | –
C=C[C@H]1[C@H](O[C@@H]2O[C@H](CO)[C@@H](O)[C@H](O)[C@H]2O)OC=C(C(=O)OC)[C@H]1C[C@@H]1N[C@H](C(=O)O)Cc2c1[nH]c1ccccc21 | inactive | –
CC(=O)C1CCC2(C)C3=C(CCC12C)C1(C)CCC(=O)C(C)(C)C1CC3 (stereo not given) | inactive | –
CC1(C)NC2N(C1=O)c1ccccc1C2(O)CC(C(=O)O)n1cnc2ccccc2c1=O (stereo not given) | inactive | –
COc1cc2c(cc1O)C1(OC)Cc3ccc4c(c3C1N(C)CC2)OCO4 (stereo not given) | inactive | –
C/C=C/C1=CC2=C(CO1)C(=O)[C@](C)(O)[C@H](OC(=O)c1c(O)cc(OC)c(O)c1C)C2 | inactive | –
CC(/C=C/[C@]1(O)[C@@]2(C)CO[C@@]1(C)C[C@@H](O)C2)=C\C(=O)O[C@@H]1O[C@H](CO)[C@@H](O)[C@H](O)[C@H]1O | inactive | –
COc1ccc2c(c1O)OC[C@H]1c3ccc(O)cc3O[C@@H]21 | inactive | –
CCC(=O)N[C@@H]1Cc2ccccc2[C@H](c2ccccc2)C1 | inactive | –
CC1(C)CC2C3=CCC4C5(C)CCC(OC6OC(C(=O)O)C(O)C(O)C6OC6OC(CO)C(O)C(O)C6OC6OC(CO)C(O)C(O)C6O)C(C)(CO)C5CCC4(C)C3(C)CCC2(C)C(OC2OCC(O)C(OC3OC(CO)C(O)C(O)C3O)C2O)C1O (stereo not given) | – | -16.4% [at 12.4 µM] (inactive)
C/C(=C/CCC(CO)C1CCC2(C)C3CCC4C(C)(C)C(OC5OC(CO)C(O)C(O)C5O)CC(O)C45CC35CCC12C)COC1OC(CO)C(O)C(O)C1O (stereo not given) | inactive | –
CC1CCC2C(C)(C)CC(C)(CO)C2(O)C1C(=O)O (stereo not given) | inactive | –
O=C(O[C@H]1[C@@H]2C=CO[C@@H](O[C@@H]3O[C@H](CO)[C@@H](O)[C@H](O)[C@H]3O)[C@@H]2[C@@]2(CO)O[C@@H]12)c1ccc(O)c(O)c1 | inactive | –
CC1(C)C(=O)N2c3ccccc3[C@]3(CC(n4cnc5ccccc5c4=O)C(=O)O3)[C@H]2N1O (stereo not given in full) | inactive | –
CC1=C(C)C(=O)OC(C(C)C2C(O)CC3C4C5OC5C5(O)CC(OC6OC(CO)C(O)C(O)C6O)CC(O)C5(C)C4CCC32C)C1 (stereo not given) | inactive | –
CC1CCC2(C(=O)OC3OC(CO)C(O)C(O)C3O)CCC3(C(=O)O)C(=CCC4C5(C)CCC(OC6OC(C)C(O)C(O)C6O)C(C)(C)C5CCC43C)C2C1C (stereo not given) | inactive | –
C=C(C(=O)OC)C1CCC2(C)C(O[C@@H]3O[C@H](CO)[C@@H](O)[C@H](O)[C@H]3O)CC(=O)C(C)C2C1O (stereo not given in full) | inactive | –
CC(C)(O)CNc1nc(Nc2ccnc(C(F)(F)F)c2)nc(-c2cccc(C(F)(F)F)n2)n1 | inactive | –
C/C=C/C=C/C(CC(=O)O)Nc1ccc(C=O)cc1 (stereo not given) | inactive | –

Compound | Potency | activity change, negative = inhibition
C=C1CCC2C(C)(C)C(O)CCC2(C)C1CCC(C)CCOC(=O)CCC(=O)O (stereo not given) | inactive | –
Cc1ccc(C(=O)Nc2ccc(Oc3cc4cnn(C)c4cc3-c3cn[nH]c3)c(F)c2)c(=O)n1-c1ccc(F)cc1 | inactive | –
CC1CCC2C(C)(C)C(O)CCC2(C)C12Cc1c(O)cc3c(c1O2)CN=C3N (stereo not given) | inactive | –
CCCOc1ccn2c(C(C)=O)cc(-c3ccccc3S(C)(=O)=O)c2c1 | inactive | –
CC1=CC(=O)CC(C)(C)C1CCC(C)OC1OC(COC(=O)c2cc(O)c(O)c(O)c2)C(O)C(O)C1O (stereo not given) | inactive | –
CC12CC34C=CC(=O)C(C)(CCC(=O)O)C3C(CC1C4)O2 (stereo not given) | inactive | –
CC(C(=O)O)C1CCC2(C)C3C(=O)C=C4C(CCC(=O)C4(C)C)C3(C)CCC12C (stereo not given) | inactive | –
CCC[C@@H]1C[C@@H](C(=O)N[C@@H]([C@H]2O[C@H](SC)[C@H](O)[C@@H](O)[C@@H]2O)[C@@H](C)O)N(C)C1 | inactive | –
C=CC1(C)CC(OC(=O)C(=C)C(O)COC(C)=O)C(C(=C)C(=O)OC)C(O)C1C(=C)CO (stereo not given) | inactive | –
C#C[C@]1(O)CC[C@H]2[C@@H]3CCC4=C/C(=N/O)CC[C@@H]4[C@H]3CC[C@@]21CC | inactive | –
COC(=O)C1=COC(O[C@@H]2O[C@H](CO)[C@@H](O)[C@H](O)[C@H]2O)/C(=C\COC(=O)c2ccc(OC3OC(CO)C(O)C(O)C3O)c(OC)c2)C1CC(=O)OCCc1ccc(O)cc1 (stereo not given in full) | inactive | –
C=C1CC[C@H]2[C@@](C)(CCC[C@@]2(C)C(=O)O)[C@@H]1CCC(C)CCO (stereo not given in full) | inactive | –
NC(=O)Nc1cc(-c2ccc(CN3CCOCC3)c(F)c2)sc1C(=O)N[C@H]1CCCNC1 | inactive | –
COc1cc(COC2OC(CO)C(O)C(O)C2O)cc(OC)c1O (stereo not given) | inactive | –
CC1=CC(=O)C2C(C)(C)CCCC2(C)C12CCC1(COC(=O)C1)O2 (stereo not given) | inactive | –
CC(=O)OC1C(O)C(C)=C(CCC(C)CC(=O)O)C2(C)CCCC(C)(C)C12 (stereo not given) | inactive | –
COC1=CC(=O)C[C@@H](C)[C@]12Oc1cc(OC)cc(OC)c1C2=O | inactive | –
CC(C)CC(=O)OC[C@H]1O[C@@](COC(=O)CC(C)C)(O[C@H]2O[C@H](CO)[C@@H](O)[C@H](O)[C@H]2O)[C@@H](OC(=O)CC(C)C)[C@@H]1OC(=O)CC(C)C | inactive | –
COC(=O)CC[C@@H](C)[C@H]1CC[C@H]2[C@@H]3CC(=O)[C@H]4C[C@H](OC(C)=O)CC[C@]4(C)[C@H]3CC[C@]12C | inactive | –
O=C(OCC12OC1C=CC(OC(=O)c1ccccc1)C2O)c1ccccc1 (stereo not given) | inactive | –
